Measured values published in article PMC5540273 (PLoS ONE, 2017).

Legend:
Conditions in all cases: concentration: 1 μM, replicates: in singlicate; n = 1
EPHB4 = test system: EPHB4
EPHB6 = test system: EPHB6
ERBB2 = test system: ERBB2
ERBB3 = test system: ERBB3
ERBB4 = test system: ERBB4
ERK1 = test system: T1, ERK1
T1 construct: gene MAPK3

ERK2 = test system: T2, ERK2
T2 construct: gene MAPK1

ERK3 = test system: T3, ERK3
T3 construct: gene MAPK6

ERK4 = test system: T4, ERK4
T4 construct: gene MAPK4

ERK5 = test system: T5, ERK5
T5 construct: gene MAPK7

ERK8 = test system: T6, ERK8
T6 construct: gene MAPK15

ERN1 = test system: ERN1
FAK = test system: T7, FAK
T7 construct: gene PTK2

FER = test system: FER
FES = test system: FES
FGFR1 = test system: FGFR1
FGFR2 = test system: FGFR2
FGFR3 = test system: FGFR3
FGFR4 = test system: FGFR4
FGR = test system: FGR
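Note: KINOMEscan kinase panel screen.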

Row | Compound | %Inh (EPHB4) | %Inh (EPHB6) | %Inh (ERBB2) | %Inh (ERBB3) | %Inh (ERBB4) | %Inh (ERK1) | %Inh (ERK2) | %Inh (ERK3) | %Inh (ERK4) | %Inh (ERK5) | %Inh (ERK8) | %Inh (ERN1) | %Inh (FAK) | %Inh (FER) | %Inh (FES) | %Inh (FGFR1) | %Inh (FGFR2) | %Inh (FGFR3) | %Inh (FGFR4) | %Inh (FGR)
1 | COc1ccc(CSc2nnc(-c3ccc4ncsc4c3)o2)cc1C(F)(F)F | 18% | 0% | 0% | 0% | 0% | 0% | 30% | 0% | 0% | 0% | 57% | 0% | 0% | 0% | 14% | 5% | 0% | 0% | 0% | 27%
2 | CS(=O)(=O)Cc1ccc(Nc2nccc(-c3c(-c4cccc(NC(=O)C5CCCCC5)c4)nn4ncccc34)n2)cc1 [GSK350559] | 0% | 42% | 25% | 22% | 74% | 2% | 0% | 0% | 3% | 0% | 0% | 33% | 0% | 8% | 0% | 0% | 41% | 16% | 6% | 27%
3 | COC(=O)C(NC(=O)NC1CCN(c2ccnc(Nc3ccc(F)cc3)n2)C1)c1ccccc1 (stereo not shown) [GSK1379712] | 6% | 92% | 20% | 0% | 0% | 2% | 0% | 0% | 24% | 13% | 0% | 4% | 0% | 19% | 0% | 0% | 0% | 7% | 19% | 8%
4 | Fc1ccc(-c2nn3cccc(F)c3c2-c2ccncc2)cc1 [GW475620] | 10% | 0% | 39% | 0% | 30% | 21% | 10% | 0% | 4% | 0% | 15% | 0% | 1% | 17% | 0% | 23% | 25% | 6% | 0% | 15%
5 | COc1cccc(CNC(=O)NC2CCN(c3ccnc(Nc4ccc(F)cc4)n3)C2)c1 (stereo not shown) [GSK1379723] | 2% | 15% | 2% | 0% | 22% | 0% | 0% | 10% | 0% | 0% | 60% | 4% | 0% | 6% | 0% | 0% | 3% | 15% | 10% | 8%
6 | COc1cc2ncnc(Nc3cccc(Br)c3)c2cc1OC.Cl [GI230329] | 21% | 3% | 97.1% | 41% | 72% | 0% | 0% | 6% | 22% | 0% | 0% | 2% | 0% | 31% | 0% | 0% | 22% | 11% | 0% | 26%
7 | CNc1cc(-c2ccc3c(N)n[nH]c3c2)nc(N)n1 [GSK2224810] | 19% | 0% | 32% | 0% | 0% | 0% | 0% | 3% | 7% | 0% | 0% | 0% | 0% | 19% | 9% | 0% | 0% | 28% | 7% | 24%
8 | COC(=O)c1cccc(NC(=O)NC2CCN(c3ccnc(Nc4ccc(F)cc4)n3)C2)c1 (stereo not shown) [GSK1379725] | 0% | 0% | 16% | 0% | 0% | 0% | 0% | 0% | 0% | 0% | 0% | 0% | 0% | 0% | 0% | 0% | 4% | 4% | 9% | 12%
9 | Cc1ccc(NC(=O)Nc2ccc(Cl)c(C(F)(F)F)c2)cc1-c1ccc(C(=O)Nc2ccncc2)cc1 [GSK1398470] | 12% | 18% | 0% | 0% | 6% | 15% | 12% | 10% | 10% | 0% | 0% | 25% | 0% | 22% | 15% | 0% | 12% | 23% | 11% | 19%
10 | CCn1c(-c2ccccc2)nc2cnccc21 [SB-733416] | 16% | 0% | 0% | 0% | 0% | 0% | 18% | 0% | 0% | 37% | 23% | 0% | 2% | 18% | 0% | 18% | 0% | 0% | 23% | 22%
11 | COc1ccc(Nc2nccc(N3CCC(NC(=O)C(C)c4ccc(Cl)cc4)C3)n2)cc1 (stereo not shown) [GSK1379735] | 7% | 18% | 11% | 9% | 0% | 0% | 0% | 0% | 0% | 0% | 44% | 0% | 0% | 28% | 12% | 8% | 36% | 17% | 3% | 10%
12 | O=c1cc(N2CCOCC2)nc2n(Cc3cccc(Cl)c3Cl)c3ccccc3n12 [GSK2299009] | 0% | 33% | 6% | 0% | 10% | 0% | 15% | 26% | 45% | 0% | 0% | 18% | 0% | 49% | 0% | 31% | 4% | 10% | 21% | 17%
13 | CCn1c(-c2c(N)noc2C)nc2cnccc21 [SB-737856] | 54% | 0% | 31% | 0% | 0% | 0% | 9% | 100% | 16% | 0% | 41% | 15% | 0% | 3% | 42% | 0% | 28% | 37% | 11% | 61%
14 | CC(=O)c1cccc(NC(=O)NC2CCN(c3ccnc(Nc4ccc(F)cc4)n3)C2)c1 (stereo not shown) [GSK1379710] | 4% | 19% | 15% | 8% | 6% | 0% | 0% | 0% | 30% | 12% | 0% | 19% | 0% | 3% | 0% | 0% | 0% | 6% | 11% | 0%
15 | COc1ccc(Nc2nccc(-c3ccc(NC(=O)c4cc5cc(F)ccc5[nH]4)cc3)n2)cc1 [GSK1229496] | 16% | 6% | 38% | 13% | 6% | 0% | 0% | 0% | 0% | 0% | 0% | 0% | 0% | 16% | 15% | 0% | 19% | 9% | 0% | 10%
16 | CCCCc1nn2ncccc2c1-c1ccnc(NC2CC2)n1 [GW684374] | 4% | 39% | 21% | 0% | 16% | 0% | 0% | 3% | 27% | 0% | 0% | 0% | 0% | 0% | 0% | 0% | 0% | 5% | 0% | 7%

Row | Compound | %Inh (EPHB4) | %Inh (EPHB6) | %Inh (ERBB2) | %Inh (ERBB3) | %Inh (ERBB4) | %Inh (ERK1) | %Inh (ERK2) | %Inh (ERK3) | %Inh (ERK4) | %Inh (ERK5) | %Inh (ERK8) | %Inh (ERN1) | %Inh (FAK) | %Inh (FER) | %Inh (FES) | %Inh (FGFR1) | %Inh (FGFR2) | %Inh (FGFR3) | %Inh (FGFR4) | %Inh (FGR)
17 | COc1ccc(-c2coc3ccc(-c4nnc(C)o4)cc23)cc1 | 24% | 0% | 0% | 0% | 0% | 0% | 0% | 0% | 1% | 1% | 0% | 0% | 0% | 0% | 22% | 0% | 4% | 4% | 0% | 36%
18 | NS(=O)(=O)c1cccc(N/C=C2\C(=O)Nc3ccc(S(=O)(=O)Cc4c(Cl)cccc4Cl)cc32)c1 [GSK398099] | 15% | 44% | 0% | 0% | 37% | 0% | 0% | 24% | 48% | 0% | 0% | 7% | 0% | 7% | 1% | 0% | 0% | 7% | 9% | 31%
19 | Cn1cncc1C(=O)NC1CCN(c2ccnc(Nc3ccc(F)cc3)n2)C1 (stereo not shown) [GSK1379717] | 14% | 15% | 0% | 0% | 5% | 0% | 0% | 0% | 0% | 0% | 0% | 0% | 0% | 0% | 0% | 0% | 0% | 7% | 1% | 22%
20 | COc1cccc(C2=C(Nc3cc(Cl)c(O)c(Cl)c3)C(=O)NC2=O)c1 [SB-390767] | 18% | 46% | 0% | 3% | 4% | 0% | 0% | 0% | 0% | 0% | 37% | 17% | 0% | 0% | 0% | 0% | 53% | 41% | 29% | 22%
21 | Cc1c(Cn2c3ccccc3n3c(=O)cc(N4CCOCC4)nc23)cccc1C(F)(F)F [GSK2306394] | 0% | 0% | 0% | 0% | 60% | 36% | 0% | 0% | 100% | 0% | 26% | 10% | 0% | 6% | 0% | 4% | 2% | 0% | 0% | 0%
22 | CC(=O)c1c(C)c2cnc(Nc3ccc(N4CCNCC4)cn3)nc2n(C2CCCC2)c1=O | 23% | 17% | 9% | 0% | 0% | 0% | 0% | 89% | 25% | 0% | 17% | 0% | 0% | 4% | 0% | 2% | 0% | 0% | 0% | 20%
23 | Cc1ccc(NC(=O)c2ccc(Cl)cc2)cc1-c1ccc(C(=O)Nc2ccncc2)cc1 [GSK1398467] | 30% | 0% | 30% | 0% | 12% | 0% | 0% | 0% | 19% | 0% | 0% | 0% | 0% | 24% | 0% | 0% | 0% | 7% | 18% | 40%
24 | O=C1NC(=O)C(c2ccc(Cl)cc2)=C1Nc1ccc(O)cc1 [SB-340867] | 0% | 0% | 0% | 0% | 26% | 0% | 0% | 0% | 0% | 0% | 29% | 0% | 0% | 4% | 0% | 0% | 0% | 0% | 0% | 12%
25 | Cc1ccc(NC(=O)Nc2ccccc2)cc1-c1ccc(C(=O)Nc2ccncc2)cc1 [GSK1398471] | 26% | 12% | 0% | 0% | 0% | 6% | 0% | 8% | 18% | 0% | 0% | 0% | 0% | 20% | 20% | 0% | 0% | 18% | 13% | 34%
26 | CCc1ccc(-c2ccc3c(c2)-c2n[nH]cc2S(=O)(=O)N3C)cc1 | 8% | 0% | 40% | 15% | 0% | 0% | 7% | 0% | 0% | 5% | 0% | 0% | – | 6% | 2% | 6% | 0% | 0% | 0% | 9%
27 | Fc1ccc(-c2nc[nH]c2-c2ccncc2)cc1 [SB-217360] | 0% | 3% | 41% | 5% | 10% | 2% | 0% | 0% | 12% | 0% | 4% | 43% | 0% | 23% | 0% | 0% | 0% | 0% | 0% | 0%
28 | O=C(Nc1n[nH]c2cc(-c3ccsc3)ccc12)C1CC1 [SB-732932] | 9% | 18% | 0% | 5% | 9% | 0% | 7% | 0% | 1% | 3% | 92.4% | 8% | 6% | 0% | 0% | 1% | 0% | 3% | 0% | 13%
29 | O=C1NC(=O)C(c2ccc(Cl)cc2)=C1Nc1cccc(Cl)c1 [SB-317651] | 0% | 8% | 14% | 0% | 0% | 0% | 8% | 0% | 0% | 0% | 10% | 3% | 0% | 0% | 0% | 0% | 0% | 4% | 0% | 0%
30 | COc1cccc(NC(=O)Nc2ccc(C)c(-c3ccc(C(=O)Nc4ccncc4)cc3)c2)c1 [GSK1398474] | 8% | 26% | 0% | 0% | 25% | 7% | 0% | 7% | 1% | 0% | 1% | 1% | 13% | 42% | 12% | 9% | 0% | 28% | 3% | 32%
31 | CNc1nc(-c2ccc3c(N)n[nH]c3c2)cc(N2C[C@@H](C(=O)NC3CCCCC3)OC[C@H]2C)n1 [GSK2375584] | 14% | 0% | 27% | 15% | 24% | 0% | 1% | 0% | 8% | 0% | 0% | 0% | 0% | 34% | 0% | 13% | 27% | 27% | 7% | 17%
